Records with an inconclusive call do not appear. Calls of active or inactive are those of the source. Unless noted, calls come from the whole dose curve; as a rule, active = well fitted curve in the direction sought with a large enough effect in the repeat runs; inconclusive = weak or mixed curves; inactive = no such curve, though single readings can be large; an effect the other way counts as inactive or inconclusive.

24 compounds from PubChem BioAssay (Tox21) can be followed below.

Experiment [1] is described as follows: qHTS assay for small molecules that induce genotoxicity in human embryonic kidney cells expressing luciferase-tagged ATAD5 (AID 651632). Note: nearly all actives have a fitted effect of over 15% in size. Note: potency is the fitted concentration of half-maximal effect. The settings on record: HEK293T ATAD5-luciferase induction, 16 h; series mostly up to 83.3 µM. The method in brief:
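Cells were seeded at 2,000 per well, dosed with compound, and incubated 16 hr at 37C in 5% CO2. Luciferase activity was then quantified after a 30 min room-temperature incubation with Amplite.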
A general note: In qHTS, concentration-response curves come from the screen itself.

Experiment [2] can be described thus: qHTS assay for small molecule agonists of the p53 signaling pathway - cell viability (AID 651633; calls by dose curve; note: nearly all actives have a fitted effect of over 30% in size; note: potency is the fitted concentration of half-maximal effect). As to conditions: p53RE-bla HCT-116 viability, ATP luminescence, 16 h; series mostly up to 83.3 µM. The method in brief: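 Viability counter-read: CellTiter-Glo luminescence (30 min, room temperature) in the same p53RE-bla plates. These plates had been exposed to compounds for 16 h at 37 C.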

A short description of experiment [3]: qHTS assay for small molecules that induce genotoxicity in human embryonic kidney cells expressing luciferase-tagged ATAD5 - cell viability (AID 651634; calls by dose curve; note: nearly all actives have a fitted effect of over 25% in size). The settings on record: HEK293T ATAD5-luc cells viability, CellTiter-Fluor, 15.5 h; series mostly up to 83.3 µM. The gist of the method: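 Cells (HEK293T, luciferase-tagged ATAD5) are seeded at 2,000 per well, dosed with compound or DMSO vehicle, and incubated 15.5 hr at 37C and 5% CO2. CellTiter-Fluor is added for 30 min before fluorescence is measured.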

Experiment [4] in a line: qHTS assay for small molecule disruptors of the mitochondrial membrane potential - cell viability (AID 720634; calls by dose curve; note: nearly all actives have a fitted effect of over 20% in size; note: potency is the fitted concentration of half-maximal effect). As to conditions: HepG2 viability, ATP luminescence (CellTiter-Glo), 1 h; series mostly up to 83.2 µM. The method in brief:
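Cytotoxicity was measured by ATP quantitation in HepG2 wells that had first been treated with compound for 1 hr and stained with m-MPI dye; CellTiter-Glo incubation was 30 min at room temperature.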

The nature of experiment [5]: qHTS assay to test for compound auto fluorescence at 535 nm (green) in HepG2 cells (AID 720675). As to conditions: green autofluorescence 485/535 nm, 1 h; series mostly up to 91.3 µM.
Experiment [6] in a line: qHTS assay to test for compound auto fluorescence at 460 nm (blue) in HEK293 cells (AID 720678). As to conditions: blue autofluorescence 405/460 nm; series mostly up to 91.3 µM. The gist of the method: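 Blue-channel (Ex/Em 405/460 nm) intensity measured in HEK293 cultures after overnight compound exposure at 37C; signal expressed relative to triamterene. Cells plated 2,000 per well in 10% dialyzed FBS medium and allowed 4-5 hr to attach.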

The nature of experiment [7]: qHTS assay to test for compound auto fluorescence at 590 nm (red) in HEK293 cells (AID 720679). As to conditions: red autofluorescence 540/590 nm; series mostly up to 91.3 µM. The method in brief: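 Red-channel autofluorescence (Ex/Em 540/590 nm; Rose Bengal sodium reference) was measured after overnight 37C, 5% CO2 exposure of attached HEK293 cells, 2,000 per well in medium with 10% dialyzed FBS.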

Experiment [8] in a line: qHTS assay for small molecule disruptors of the mitochondrial membrane potential (AID 720635). Note: potency is the fitted concentration of half-maximal effect. The settings on record: HepG2 mitochondrial membrane potential, Mito-MPS dye ratio; series mostly up to 83.2 µM. The method in brief: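 Mitochondrial membrane potential tracked with Mito-MPS dye, red aggregates (ex 540/em 590 nm) against green monomers (ex 490/em 535 nm). Compound treatment 1 hr at 37C, dye 30 min in HepG2.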

Experiment [9] can be described thus: qHTS assay to test for compound auto fluorescence at 590 nm (red) in HepG2 cells (AID 720674). As to conditions: HepG2 autofluorescence, red 540/590 nm, 1 h; series mostly up to 91.3 µM. The gist of the method:
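Red autofluorescence (Ex/Em 540/590 nm, Rose Bengal sodium equivalents) was measured in HepG2 cells, 2,000 per well in MEM plus 10% FBS, plated overnight at 37 C. Readings were taken 1 hr after adding 23 nL compound or DMSO, at 37 C and 5% CO2.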

`Nc1cc2c3c(c1)C(c1ccccc1)=N[C@@H](NC(=O)c1cccnc1)C(=O)N3CC2`: the Potency result in experiment [1], in [2], in experiment [3] and in experiment [4] was “inactive” each time. Also, the result in experiment [5], in experiment [6] and in experiment [7] was inactive.
With `C=CCC1=C(C)[C@@H](OC(=O)[C@@H]2[C@@H](C=C(C)C)C2(C)C)CC1=O`, the Potency entry in [1] and in experiment [3] was “inactive” each time. The figures for the Potency in experiment [2], in [4] and in experiment [8] were 61.1 µM (active), 61.1 µM (active) and 15.4 µM (active), respectively. Also, the compound was called inactive in [9], in experiment [5] and in experiment [7].
Regarding `CC(=O)C(Cl)Cl`, the Potency entry in experiment [1], in experiment [2] and in experiment [4] was “inactive” throughout. Moreover, the compound was called inactive in [9], in experiment [5], in experiment [6] and in [7].
On to `CCc1cc2c(s1)-n1c(C)nnc1CN=C2c1ccccc1Cl`, for which the Potency in experiment [1] was 26.6 µM (active). The Potency result in experiment [2], in [3] and in experiment [4] was “inactive” in each case. Moreover, the result in [9], in [5], in experiment [6] and in [7] was inactive.
For the compound `CCOP(=O)(N=C1SCCS1)OCC`, the Potency entry in experiment [1], in [2], in experiment [3] and in experiment [4] was “inactive” in each case. Besides, the compound was called inactive in experiment [5] and in experiment [6].
On to `COC(=O)c1ccccc1S(=O)(=O)NC(=O)Nc1nc(C)cc(C)n1`, for which the Potency result in experiment [1], in experiment [2] and in [4] was “inactive” throughout. Besides, the call in experiment [9], in experiment [5] and in [7] was inactive.
With `O=C(Nc1ccccc1)c1ccccc1I`, the Potency result in experiment [1], in [2], in experiment [3] and in experiment [4] was “inactive” throughout. Further, the compound was classed as inactive in [9], in experiment [5], in experiment [6] and in [7].
As to `CCOP(=S)(OCC)Oc1ncn(-c2ccccc2)n1`, the Potency entry in experiment [1], in experiment [2], in experiment [3] and in experiment [4] was “inactive” in each case. Moreover, in experiment [8], the Potency was 6.86 µM (active). Besides, the call in [9], in experiment [5], in [6] and in experiment [7] was inactive.
As for `COc1cc(OC)nc(NC(=O)NS(=O)(=O)c2ncccc2C(=O)N(C)C)n1`, the Potency entry in [1], in [2], in [3], in experiment [4] and in experiment [8] was “inactive” each time. Also, the call in experiment [5], in experiment [6] and in experiment [7] was inactive.
With `CC(Oc1ccc(Oc2ncc(C(F)(F)F)cc2Cl)cc1)C(=O)O` (stereo not given), the Potency result in experiment [1], in experiment [2] and in experiment [4] was “inactive” in each case. Besides, the outcome in experiment [6] and in [7] was inactive.
For the compound `CC(C)CC(N(C)C)C1(c2ccc(Cl)cc2)CCC1` (stereo not given), the Potency result in experiment [1], in experiment [2] and in experiment [4] was “inactive” throughout. Moreover, the call in experiment [9], in experiment [5] and in [7] was inactive.
Regarding `CCSC(=O)N(CC)C1CCCCC1`, the Potency result in experiment [1], in experiment [2] and in [4] was “inactive” in each case. Further, the compound was classed as inactive in [9], in experiment [6] and in [7].
Turning to `COc1ncc(F)c2nc(S(=O)(=O)Nc3c(F)cccc3F)nn12`, the Potency result in experiment [1], in experiment [2], in experiment [3] and in [4] was “inactive” in each case. Moreover, the outcome in experiment [9], in experiment [5] and in experiment [7] was inactive.
With `Fc1ccc(C2(Cn3cncn3)OC2c2ccccc2Cl)cc1` (stereo not given), the Potency entry in experiment [2], in experiment [3] and in experiment [4] was “inactive” throughout. For the same compound, the result in experiment [9], in experiment [5] and in experiment [7] was inactive.
For `CCCSP(=S)(OCC)Oc1ccc(Cl)cc1Cl` (stereo not given), the Potency entry in experiment [1] and in experiment [3] was “inactive” in each case. The call in [9], in [5], in [6] and in [7] was inactive.
Take `O=[N+]([O-])c1cccc2c([N+](=O)[O-])cccc12`: the Potency result in experiment [1] and in experiment [4] was “inactive” in each case. The compound was called inactive in experiment [9], in experiment [5], in [6] and in [7].
With `O=C1OC(=O)C2C1C1(Cl)C(Cl)=C(Cl)C2(Cl)C1(Cl)Cl` (stereo not given), the Potency result in [1], in experiment [3] and in experiment [4] was “inactive” throughout. Further, the call in experiment [9], in experiment [5], in experiment [6] and in experiment [7] was inactive.
In the case of `CCOc1nc(C(Cl)(Cl)Cl)ns1`, the Potency entry in [2] and in experiment [4] was “inactive” in each case. For the same compound, the result in experiment [9], in [5] and in experiment [6] was inactive.
With `C(CCOCC1CO1)COCC1CO1` (stereo not given), the Potency result in experiment [2], in experiment [3], in experiment [4] and in experiment [8] was “inactive” each time. For the same compound, the compound was called inactive in experiment [5], in [6] and in experiment [7].
With `C[C@]12CC[C@H]3[C@@H](CC=C4C[C@@H](O)CC[C@@]43C)[C@@H]1CC[C@@H]2O`, the Potency result in [2] and in experiment [3] was “inactive” throughout. For the same compound, the outcome in [9] and in [7] was inactive.
With `CCC#N`, the Potency entry in experiment [2] and in experiment [3] was “inactive” throughout. The call in experiment [5], in experiment [6] and in experiment [7] was inactive.
Take `CC(CCc1ccccc1)NC(C)C(O)c1ccc(O)cc1` (stereo not given): the Potency result in experiment [1], in [3] and in experiment [4] was “inactive” in each case. Further, the result in experiment [9], in [5], in experiment [6] and in [7] was inactive.
With `C1CCC(C2CCCCC2)CC1`, the Potency result in experiment [3] and in [4] was “inactive” each time. Further, the result in [9], in experiment [5] and in [6] was inactive.
Turning to `CCCCc1ccc(O)cc1`, the Potency entry in experiment [1] and in experiment [4] was “inactive” in each case. Also, the Potency in experiment [8] is 48.5 µM (active). Also, the result in experiment [9], in experiment [6] and in experiment [7] was inactive.
